This is a sample that favours compounds with a hit; in the whole collection about 2.4% have one here.
Pol iota inh: inhibitors of human DNA polymerase iota | Potency, µM (highest dose often 115 µM), for inactives: at the highest dose activity, negative = inhibition, most hits filed as inhibitors | Pol iota fluorescent replication assay, 10 min | Q9UNA4 | 1% of 390,000 active | AID 588590; also: potency is read from the fitted curve at half-maximal effect
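Pol iota at 10 nM preincubated 15 min with compounds at room temperature; reaction started with fluorescent substrate, 50 nM final. Fluorescence read kinetically at 0 and 10 min; buffer-only wells as negative control.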
Pol beta inh: DNA polymerase beta (human) inhibition | Pol beta primer extension/strand displacement, fluorescence kinetic | Potency, µM (series often up to 114 µM), for inactives: at the highest dose activity change, negative = inhibition, actives largely listed as inhibitors | 1.3% of 340,000 active | AID 485314; also: potency is read from the fitted curve at half-maximal effect; % is scaled to controls: 0 for no effect and ±100 for the full control effect
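Values derive from four-parameter Hill fits of normalized kinetic data: reads at 0 and 10 min following addition of 50 nM substrate to 10 nM Pol beta preincubated 15 min with compound.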
FEN1 inh-1: human FEN1 inhibition. 0.35% of 390,000 active. Potency, µM (titrated, usually from 114 µM), for inactives: top-dose activity change, negative = inhibition, most hits filed as inhibitors. P39748. Recombinant FEN1 flap cleavage, fluorescence, 15 min; also: potency is read from the fitted curve at half-maximal effect; % is scaled to controls: 0 for no effect and ±100 for the full control effect; nearly all actives have a fitted effect of over 65% in size
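With each library titrated from low to high concentration, compounds met 10 nM FEN1 for 15 min at room temperature before 50 nM substrate was added; readings at 0 and 15 min fed four-parameter Hill curve fits.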
Pol kappa inh-1: DNA polymerase kappa (human) inhibition; Q9UBT6; purified Pol kappa, fluorescent DNA synthesis assay, 10 min; Potency, µM (top dose mostly 107 µM), without a hit: at the top dose activity, negative = inhibition, hits mostly inhibitors; 0.53% of 400,000 active; also: potency is read from the fitted curve at half-maximal effect; % is scaled to controls: 0 for no effect and ±100 for the full control effect
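Fluorescent qHTS in 1536-well format: enzyme (10 nM) and compound sat 15 min at room temperature before 50 nM substrate (final) was added. Signal taken at 0 and 10 min; no-enzyme buffer wells were negative controls.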
Pol eta inh-1: DNA polymerase eta (human) inhibition. 1.2% of 390,000 active. recombinant Pol eta, fluorescent DNA replication assay. Q9Y253. Potency, µM (titrated, usually from 114 µM), inactives show at the highest dose activity change, negative = inhibition, most hits filed as inhibitors; also: potency is read from the fitted curve at half-maximal effect; % is scaled to controls: 0 for no effect and ±100 for the full control effect
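Fluorescent replication assay: 50 nM final substrate added after a 15 min room-temperature compound preincubation with 10 nM enzyme. Signal taken at 0 min and again at 10 min.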
WRN helicase inh: blocks human WRN helicase; Q14191; WRN helicase unwinding, fluorescent forked duplex, kinetic; Potency, µM (top dose mostly 114 µM), without a hit: at the highest dose activity change, negative = inhibition, usual class: inhibitors; 0.46% of 360,000 active; AID 651768; also: potency is read from the fitted curve at half-maximal effect; % is scaled to controls: 0 for no effect and ±100 for the full control effect; nearly all actives have a fitted effect of over 55% in size
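Fluorescence dequenching readout, ex 525 nm/em 598 nm, kinetic mode: forked duplex DNA (100 nM final) with adjacent fluorophore and quencher unwound by WRN (20 nM final) with 2 mM ATP. Compound preincubation 15 min, room temperature.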
TbPGK inh: validation of Trypanosoma brucei phosphoglycerate kinase inhibitors; Potency, µM (titrated, usually from 57.5 µM), for the others: top-dose activity change, negative = inhibition, actives largely listed as inhibitors; 79% of 500 active; TbPGK coupled GAPDH assay, Kinase-Glo luminescence; AID 686980; shares compounds with Pol kappa inh-1; also: potency is read from the fitted curve at half-maximal effect; % is scaled to controls: 0 for no effect and ±100 for the full control effect; nearly all actives have a fitted effect of over 65% in size
Pol iota confirm: Confirm cherry-picked inhibitors of human polymerase iota. shares compounds with Pol kappa inh-1. Pol iota primer extension, TAMRA/BHQ fluorescence. Potency, µM, hits mostly inhibitors. 77% of 1,500 active. AID 720496; also: potency is read from the fitted curve at half-maximal effect
GALK inh confirm: galactokinase (human) inhibition, confirmation | purified GALK, Kinase-Glo ATP depletion luminescence | AID 2015 | Potency, µM (doses to about 115 µM), for inactives: top-dose activity, negative = inhibition, usual class: inhibitors | shares compounds with Pol eta inh-1 | 70% of 150 active
Redox cycling: generates H2O2 by redox cycling, flagging GALK artifacts; 40% of 150 active; Potency, µM (series often up to 115 µM), without a hit: top-dose activity change, negative = H2O2 signal, hits mostly inhibitors; Phenol red-HRP H2O2 redox cycling, absorbance 600 nm; shares compounds with Pol eta inh-1
HEK293 tox: reduces HEK-293 cell viability in GALK counter-screen; 10% of 170 active; AID 2547; HEK-293 viability, ATP luminescence (CellTiter-Glo), 24/48 h; shares compounds with Pol eta inh-1; Potency, µM (doses to about 46.1 µM), inactives show at the highest dose activity change, negative = cytotoxicity, usual class: inhibitors; also: potency is read from the fitted curve at half-maximal effect; % is scaled to controls: 0 for no effect and ±100 for the full control effect
Pol kappa inh-2: confirmation of human DNA polymerase kappa inhibitors; shares compounds with Pol eta inh-1; purified Pol-kappa, fluorescent strand-displacement substrate; Potency, µM, hits mostly inhibitors; 76% of 920 active; also: potency is read from the fitted curve at half-maximal effect
Pol eta inh-2: Pol eta (human) inhibition, cherry-pick confirmation. shares compounds with Pol eta inh-1. Potency, µM, actives largely listed as inhibitors. Pol eta primer extension, TAMRA/BHQ fluorescence, 10 min. 64% of 2,600 active; also: potency is read from the fitted curve at half-maximal effect
FEN1 inh-2: FEN1 inhibition, cherry-pick retest; shares compounds with FEN1 inh-1; FEN1 flap cleavage, TAMRA/BHQ2 fluorogenic DNA substrate; Potency, µM, hits mostly inhibitors; 79% of 880 active; AID 720498; also: potency is read from the fitted curve at half-maximal effect; nearly all actives have a fitted effect of over 60% in size
An asterisk follows results filed as active; u = inconclusive; x = not tested or not shown; [ ] = dose if it differs, or a comment. Calls follow the shape of the dose curve; as a rule, active = well fitted curve in the direction sought with a large enough effect; inconclusive = small, poorly fitted or top-dose-only effect, or another doubt; inactive = no such curve, though single readings can be large; an effect the other way counts as inactive or inconclusive.

SMILES	Pol iota inh	Pol beta inh	FEN1 inh-1	Pol kappa inh-1	Pol eta inh-1	WRN helicase inh	Pol iota confirm	Pol eta inh-2	FEN1 inh-2	others
CNc1nc(N2CCCN(C)CC2)nc2cc(OC)c(OC)cc12	u	x	u	-23%	x	x	x	x	x
Cc1cc(C)n(Cc2ccc(C(=O)N/N=C/c3ccc(-c4ccc([N+](=O)[O-])cc4)o3)o2)n1	10µM*	2µM*	56µM*	25µM*	6.3µM*	32µM*	17*	43*	76*
Cc1cc(O)c(CN2CCN(c3ccccc3)CC2)c2oc(=O)cc(C)c12	7%	-12%	-10%	-5%	x	x	x	x	x
CCC1=NN2C(=N)/C(=C\c3ccc(OCc4cc(=O)n5nc(CC)sc5n4)c(OC)c3)C(=O)N=C2S1	u	4.5µM*	50µM*	32µM*	8.9µM*	-32%[11.6 µM]	19*	17*	38*
COC(=O)c1oc2ccccc2c1NC(=O)/C=C/C(=O)O	30%	-30%	-13%	2%	-6%	3%	x	x	x	GALK inh confirm=0%;Redox cycling=8%;HEK293 tox=14%
O=c1c2cc(O)c(O)cc2oc2cc(O)c(C3OC(CO)C(O)C(O)C3O)c(O)c12 (centres undefined)	u	x	-17%	4µM*	8.9µM*	-17%	15*	19*	u	Pol kappa inh-2=7.5*
CCOC(=O)N1CCN(C(=O)CN(c2cc(C)ccc2OC)S(=O)(=O)c2ccc(C)cc2)CC1	u	u	1%	0%	-22%	x	x	x	x
COC(=O)c1ccc(-c2ccc(C3C4C=CCC(C)C4C(=O)N3Cc3ccccc3)c(F)c2)cc1 (centres undefined)	12%	x	3%	-3%	x	x	x	x	x
CCOc1ccc(S(=O)(=O)Nc2cccc(-c3ccc(N4CCC(C)CC4)nn3)c2)cc1	-8%	28%	-9%	-8%[60.1 µM]	-14%	x	x	x	x
CCC(C)NC(=O)c1nn(-c2ccc(C)cc2)c(=O)n(C)c1=O (centres undefined)	3%	1%	-8%	-4%[60.1 µM]	-3%	x	x	x	x
Fc1cccc(-c2nn[nH]n2)c1	15%	5%	-4%	3%	-7%	12%	x	x	x
O=C(O)c1ccc(N=Nc2c(O)ccc3ncccc23)cc1	4µM*	5µM*	u	28µM*	2.8µM*	u	34*	15*	x	Pol kappa inh-2=11*
CC(C1SC(=S)NC1=O)C1SC(=S)NC1=O (centres undefined)	x	x	x	x	5µM*	u	42*	9.5*	u	Pol kappa inh-2=17*
N#Cc1c(-c2ccco2)cc(-c2ccccc2)[nH]c1=O	10µM*	u	-31%	u	-17%	-26%[11.6 µM]	42*	27*	76*	Pol kappa inh-2=12*
CC(C)=CCC1=C(OCC(=O)O)C(=O)c2ccccc2C1=O	u	u	u	-2%	22µM*	-20%[11.6 µM]	38*	27*	38*	GALK inh confirm=38µM*;Redox cycling=12µM*;HEK293 tox=-28%
Cc1ccc(NC(=O)CN2C(=O)N/C(=C\c3cccn3-c3cccc(C(=O)O)c3)C2=O)cc1	14µM*	4µM*	79µM*	45µM*	3.5µM*	28µM*	19*	27*	76*	TbPGK inh=15µM*;Pol kappa inh-2=42*
COC(=O)CCC(=O)OC1(C)C(=O)C2=CN(Cc3ccc(OC)cc3)C(c3ccc(OC)cc3)=CC2=C(Br)C1=O (centres undefined)	81%	x	-21%	-12%	-6%	2%	x	x	x
Cc1ccc(C(=O)Nc2ccc(-c3nc4ccccc4[nH]3)cc2)cc1Br	x	x	x	x	x	x	67*	u	60*
Cc1cc(NC(=O)CCc2nc3cccnc3n2-c2ccccc2)ccc1Br	27%	29%	-11%	-8%	-19%	x	x	x	x
CC(=O)c1cccc(NC(=O)c2cccc(N3C(=O)c4ccccc4C3=O)c2)c1	-10%	u	u	4%	u	u	x	x	u
COc1cc(C2c3c([nH]c(=O)[nH]c3=O)Nc3ccc4ccccc4c32)cc(OC)c1OC (centres undefined)	18µM*	8%	28µM*	25µM*	79µM*	20µM*	42*	60*	30*
Cc1c(CCC(=O)O)c(=O)oc2c(C)c3occ(-c4ccc(Br)cc4)c3cc12	143%	43%	-19%	-5%	18µM*	63µM*	34*	u	u
Cc1cc[n+](-c2[nH]c(=O)sc2/C=N/N=C(\[O-])c2ccccc2)cc1	25µM*	14µM*	-32%	u	u	u	38*	27*	67*
O=C(O)CCNc1cc(N2CCN(C(=O)c3ccco3)CC2)c2noc3c2c1C(=O)c1ccccc1-3	u	18µM*	32µM*	13µM*	3.2µM*	18µM*	17*	6.7*	30*	TbPGK inh=21µM*;Pol kappa inh-2=u

Source: PubChem BioAssay (National Center for Advancing Translational Sciences (NCATS))
